Compound activity (PubChem BioAssay)
Only some compounds are listed: those with a hit (about 2.8% of all), similar ones and a draw of the others.
HIF-2a block: HIF-2a inhibition | 786-0 RCC cells HIF-2a reporter, luciferase luminescence, overnight | 360,000 tested, 0.72% active | inhibition, % at 18.8 µM;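 active = inhibition of the luminescence signal of 40% or more relative to plate controls, in a single-dose primary screen at 18.75 µM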
PAX8 inh HTS: inhibitors of PAX8 transcriptional activity in RMG-I cells | 360,000 tested, 1.2% active | AID 652154 | inhibition, % at 12.6 µM | RMG-I TPO-luciferase reporter, SteadyGlo, 24 h;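 active = mean replicate inhibition at least 60% with every replicate also reaching 60%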;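 also: luciferase light reporting Pax8 driven TPO promoter activity; plate controls were median of neutral control wells for no effect and mitoxantrone controls for full effect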
Shn3 inh set2: reduces Shn3 3'UTR luciferase signal in osteoblasts; Clone20 osteoblast Shn3 3'UTR firefly luciferase, 24 h; inhibition, % at 12.5 µM; 360,000 tested, 0.52% active;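 active = mean inhibition of at least 75% with every replicate also reaching 75%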;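 also: 0% = median of neutral control wells and 100% = pilot-screen positive control compound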
Peg3 prom inh: Peg3 promoter activity inhibition; HeLa PEG-Prom luciferase reporter, luminescence, overnight; inhibition, % at 20 µM; 360,000 tested, 1.7% active; AID 588405;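 active = inhibition of at least 50% at 20 µM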
MITF TRPM1 inh: MITF TRPM1 promoter inhibition in SK-MEL-5 cells | SK-MEL-5 TRPM1 promoter luciferase, 24 h | 330,000 tested, 0.83% active | inhibition, % at 12.5 µM | AID 488899;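 active = mean inhibition across replicates of 60% or more, whatever share of single replicates reaches that level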
EBV LMP1 NFkB: Epstein-Barr LMP1 NF-kappaB reporter inhibition; LMP1-induced NF-kappaB luciferase reporter cells, luminescence; inhibition, % at 12.5 µM; 350,000 tested, 0.69% active; AID 504558; in the data active = inhibition above about 41%;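 also: 0% = neutral control wells and 100% = reference inhibitor control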
Active calls of the source: *; x = no result given; ! = a repeat was not active.

SMILES	HIF-2a block	PAX8 inh HTS	Shn3 inh set2	Peg3 prom inh	MITF TRPM1 inh	EBV LMP1 NFkB
O=C1C(=O)c2ccccc2C(O)=C1CCCCl	0.9	x	14.3	40.4	78.0*	0.3
CCCCCc1cc(=O)oc2c(C(CCN3CCCC(C)C3)c3ccc4c(c3)OCO4)c(OC)cc(OC)c12 (stereo not given)	15.2	1.3	-27.7	98.1*	9.8	0.2
O=[N+]([O-])c1ccc(CS(=O)c2ccccc2)cc1 (stereo not given)	-15.3	-1.4	2.2	1.3	-7.0	7.6
C[C@@H]1CN([C@H](C)CO)C(=O)c2cc(NS(=O)(=O)c3ccc(F)cc3)ccc2O[C@@H](C)CCCCO[C@@H]1CN(C)Cc1ccccc1	x	106.1*	x	x	x	x
C[C@H](CO)N1C[C@H](C)[C@@H](CN(C)Cc2ccc(C(F)(F)F)cc2)OCCCC[C@H](C)Oc2ccc(NC(=O)Cc3ccccc3)cc2C1=O	x	79.8*	x	x	x	x
O=C1O[C@@H](c2ccccc2)[C@@H](c2ccccc2)N2[C@@H](c3ccccc3OCCO)[C@]3(C(=O)Nc4ccc(C#CCCO)cc43)[C@@H](C(=O)N3CCCCCCC3)[C@H]12	x	92.5*	x	x	x	x
O=C(CN1CCCC1)N/N=C/c1c(O)ccc2ccccc12	-2.7	10.1	91.0*	31.5	37.6	26.7
Cc1ccc(S(=O)(=O)Nc2ccc3c(c2)C(=O)N([C@@H](C)CO)C[C@@H](C)[C@H](CN(C)C(=O)NC(C)C)O3)cc1	x	-12.0	x	x	x	x
O=C(Nc1ccc(S(=O)(=O)N2CCOCC2)cc1)c1ccc([N+](=O)[O-])s1	0.9	20.8	15.1	41.4	84.2*	-9.9
COc1ccc(/C=C/C(=O)c2cc(F)ccc2OC(=O)c2ccccc2OC)cc1OC	75.7*	85.2*	16.8	52.2*	44.8	-7.2
O=C1CN(S(=O)(=O)Cc2ccccc2)C[C@@H]2[C@H](c3ccc(C#Cc4ccc(F)cc4)cc3)[C@@H](CO)N12	x	12.2	x	x	x	x
C[C@@H]1CCCCO[C@H](CN(C)C(=O)Cc2ccccc2)[C@@H](C)CN([C@@H](C)CO)C(=O)c2cc(NC(=O)c3ccncc3)ccc2O1	x	12.4	x	x	x	x
Cc1cccc(OCCCN2CCCCCC2)c1	8.3	x	-6.7	11.3	0.6	4.2
O=C1NC[C@H](c2ccccc2)OC(=O)[C@H](Cc2ccc(F)cc2)CC/C=C/C[C@H]1CC(=O)N(CCO)Cc1ccccc1	-2.9	54.1	20.9	58.6*	15.2	-0.9
C[C@@H]1CCCCO[C@@H](CN(C)Cc2ccc3c(c2)OCO3)[C@@H](C)CN([C@H](C)CO)C(=O)c2cc(NC(=O)Nc3ccccc3)ccc2O1	x	-2.1	x	x	x	x
Cc1ccc(S(=O)(=O)N(C)C[C@H]2Oc3ccc(NC(=O)Nc4ccc(C(F)(F)F)cc4)cc3CC(=O)N([C@H](C)CO)C[C@H]2C)cc1	x	62.7*	x	x	x	x
CN1CCN(c2ccc(Cl)cc2NC(=O)c2cc(=O)[nH]c3ccccc23)CC1	-14.1	0.0	-33.1	7.8	-24.8	6.4
CCCC(=O)NC(c1cccs1)c1cc([N+](=O)[O-])c2cccnc2c1O (stereo not given)	14.2	-3.3	21.2	54.3*	5.0	2.2
O=C(NC(NC(=S)Nc1cccc(C(=O)O)c1)C(Cl)(Cl)Cl)OCc1ccccc1 (stereo not given)	25.7	17.4	-13.3	13.0	-2.6	4.7
Cc1ccc(S(=O)(=O)Nc2ccc3c(c2)CC(=O)N([C@@H](C)CO)C[C@H](C)[C@@H](CN(C)Cc2ccc(Oc4ccccc4)cc2)O3)cc1	x	79.6*	x	x	x	x
CCC(C)Nc1nc(-c2cccc(OC)c2O)nc2ccccc12 (stereo not given)	-27.3	23.8	29.9	53.5*	3.0	-2.4
O=C1CN(S(=O)(=O)Cc2ccccc2)C[C@@H]2[C@H](c3ccc(C#Cc4ccc(F)cc4)cc3)[C@H](CO)N12	x	80.2*	x	x	x	x
C[C@@H]1CCCCO[C@H](CN(C)S(=O)(=O)c2ccccc2)[C@@H](C)CN([C@@H](C)CO)C(=O)c2cc(NC(=O)Nc3ccc(C(F)(F)F)cc3)ccc2O1	x	72.0*	x	x	x	x
O=C(Nc1cccc(S(=O)(=O)N2CCCCC2)c1)c1ccc2c(=O)n3c(nc2c1)CCCCC3	-5.7	38.3	63.4	89.9*	51.8	11.0
CCN(CC)CCNC(=O)CSc1c2c(nc3cc(Cl)ccc13)CCCC2	12.7	4.7	84.4	78.2*	-22.2	8.4
SMILES	HIF-2a block	PAX8 inh HTS	Shn3 inh set2	Peg3 prom inh	MITF TRPM1 inh	EBV LMP1 NFkB
Cc1noc(C)c1S(=O)(=O)Nc1ccc2c(c1)C(=O)N([C@H](C)CO)C[C@H](C)[C@@H](CN(C)C(=O)Nc1ccc(F)cc1)OCCCC[C@H](C)O2	x	5.2	x	x	x	x
Cc1ccccc1C(=O)O/N=C(\N)c1ccncc1	-217.2	-130.4	-39.0	-193.2	-23.9	56.0*
O=C(CCl)N1CCN(S(=O)(=O)c2ccc3c(c2)CCC3)CC1	25.2	8.2	-3.9	50.2*	65.8*	-5.6
Cc1nn2c(N3CCN(C)CC3)cc(C(C)(C)C)nc2c1-c1ccccc1	11.8	-7.7	17.3	58.6*	-14.5	-12.8
Oc1ccc(C[C@@H]2CNC(=S)N2CCc2cc(C(F)(F)F)cc(C(F)(F)F)c2)cc1	11.9	8.6	4.8	-15.1	1.7	1.9
CCOC(=O)c1ccsc1NC(=O)CCS(=O)(=O)c1ccccc1	11.4	63.8*	9.7	9.6	-0.8	6.7
CC(C)c1nnc(NC(=O)CS(=O)(=O)Cc2ccccc2)s1	10.4	4.0	-10.2	4.5	5.6	-6.0
CC(C)(C=O)C1=CC(=O)c2ccccc2C1=O	41.9*	64.7*	55.4	108.4*	38.7	24.0
CCCNC(=O)Nc1ccc2c(c1)C(=O)N(C)[C@H]1CC[C@@H](CC(=O)NCCCN(C)C)O[C@@H]1CO2	x	-60.2	x	x	x	x
Cc1noc(C)c1S(=O)(=O)N(C)C[C@@H]1OCCCC[C@H](C)Oc2ccc(NS(=O)(=O)c3ccc(Cl)cc3)cc2C(=O)N([C@H](C)CO)C[C@@H]1C	x	87.2*	x	x	x	x
CCc1nnc(NC(=O)c2cc([N+](=O)[O-])ccc2N2CCOCC2)s1	14.2	-7.3	-0.4	4.2	-13.0	-3.6
C[C@H]1CN([C@@H](C)CO)C(=O)c2cc(/C=C/c3ccccc3)cnc2O[C@@H]1CN(C)C(=O)Cc1cccnc1	x	-2.7	x	x	x	x
C[C@@H]1CCCCO[C@H](CN(C)S(=O)(=O)c2ccc(Cl)cc2)[C@@H](C)CN([C@@H](C)CO)C(=O)c2cc(NS(=O)(=O)c3ccc(Cl)cc3)ccc2O1	x	68.3*	x	x	x	x
C[C@@H]1CN([C@@H](C)CO)C(=O)c2cc(NC(=O)Nc3ccc(C(F)(F)F)cc3)ccc2O[C@@H](C)CCCCO[C@@H]1CN(C)S(=O)(=O)c1cccs1	x	-11.4	x	x	x	x
COc1ccccc1OCC(=O)OC/C(O)=C(\C#N)c1nc2ccccc2[nH]1	-15.8	-6.3	-30.8	21.6	-17.0	-2.1
CCOC(=O)C1=C(C)OC(=Cc2ccccc2)C1=O	-4.5	3.9	-1.0	-4.0	x	1.4
COc1cccc(/C=C2\Sc3ccc(C(=O)NCc4cccnc4)cc3N(C)C2=O)c1	32.8	21.0	-0.8	19.1	1.7	21.2
COc1ccc(C(=O)N2CCN(c3ccc([N+](=O)[O-])c(NCCc4ccc(OC)c(OC)c4)c3)CC2)cc1	9.4	55.2	74.8	30.2	78.5*	32.6
Cc1noc(C)c1NC(=O)N(C)C[C@@H]1Oc2ccc(NS(=O)(=O)c3ccccc3)cc2CC(=O)N([C@@H](C)CO)C[C@H]1C	x	18.1	x	x	x	x
Cc1ccc(NC(=S)N/N=C/c2ccc([N+](=O)[O-])s2)cc1	-55.9	-17.3	65.6	6.5	69.9*	37.6
